Screening data deposited in PubChem by National Center for Advancing Translational Sciences (NCATS).
NPSR antagonist – blocks cAMP signaling of the human neuropeptide S receptor; Potency, µM (highest dose often 38.3 µM), inactives show top-dose activity change, negative = inhibition, hits mostly inhibitors; 1% of 220,000 active; CHO-NPSR cells, cAMP TR-FRET, antagonist mode; further: nearly all actives have a fitted effect of over 50% in size
Target sequence (Q6W5P4 whole entry, looked up): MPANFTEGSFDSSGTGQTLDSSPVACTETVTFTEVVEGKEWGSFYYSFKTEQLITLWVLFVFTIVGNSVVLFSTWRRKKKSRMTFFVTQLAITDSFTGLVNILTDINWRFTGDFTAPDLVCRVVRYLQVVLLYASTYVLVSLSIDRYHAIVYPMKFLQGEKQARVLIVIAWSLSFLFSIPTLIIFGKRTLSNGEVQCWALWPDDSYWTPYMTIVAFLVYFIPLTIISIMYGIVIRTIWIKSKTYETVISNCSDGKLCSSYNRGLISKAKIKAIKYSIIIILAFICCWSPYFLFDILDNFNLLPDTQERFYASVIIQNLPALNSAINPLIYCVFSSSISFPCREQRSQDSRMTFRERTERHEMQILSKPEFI
ALDH1A1 block – blocks purified human ALDH1A1 activity | Purified ALDH1A1, NADH fluorescence, propionaldehyde substrate | Potency, µM (titrated, usually from 75.3 µM), inactives show at the highest dose activity, negative = inhibition, hits mostly inhibitors | 7.3% of 220,000 active | AID 1030; active means well fitted inhibition curve with a large enough effect, not every such curve was filed as active; inconclusive means small, poorly fitted or top-dose-only effect, or another doubt; inactive means no such curve, though single readings can be large or run the other way;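 further: plate controls were no enzyme wells and a reference inhibitor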
Tau FP inhib – inhibitors of human tau fibril formation. P10636. Potency, µM (top dose mostly 57.7 µM), for inactives: top-dose activity, negative = inhibition, actives largely listed as inhibitors. K18 P301L tau heparin fibrillization, Alexa594 FP, 6 h. 0.39% of 280,000 active; further: nearly all actives have a fitted effect of over 55% in size
Target sequence (P10636 561-689 P618L limits assumed): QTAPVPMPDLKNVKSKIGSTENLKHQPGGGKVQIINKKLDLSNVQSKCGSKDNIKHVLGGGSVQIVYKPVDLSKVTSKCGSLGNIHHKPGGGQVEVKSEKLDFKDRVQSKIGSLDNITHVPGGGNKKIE
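Read-out: fluorescence polarization of Alexa 594-labeled tau (0.24 uM), 555 nm excitation, 632 nm emission. Mixtures held 15 uM unlabeled K18 P301L, compound and 20 uM heparin, pH 7 acetate buffer, incubated 6 hr at 37 C.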
HPGD inh – blocks human HPGD enzyme activity; P15428; purified HPGD, NADH fluorescence kinetic, PGE2 substrate; Potency, µM, inactives show at the highest dose activity change, negative = inhibition, most hits filed as inhibitors; 4.3% of 150,000 active; active means well fitted inhibition curve with a large enough effect, not every such curve was filed as active; inconclusive means small, poorly fitted or top-dose-only effect, or another doubt; inactive means no such curve, though single readings can be large or run the other way
Target sequence (P15428 whole entry, looked up): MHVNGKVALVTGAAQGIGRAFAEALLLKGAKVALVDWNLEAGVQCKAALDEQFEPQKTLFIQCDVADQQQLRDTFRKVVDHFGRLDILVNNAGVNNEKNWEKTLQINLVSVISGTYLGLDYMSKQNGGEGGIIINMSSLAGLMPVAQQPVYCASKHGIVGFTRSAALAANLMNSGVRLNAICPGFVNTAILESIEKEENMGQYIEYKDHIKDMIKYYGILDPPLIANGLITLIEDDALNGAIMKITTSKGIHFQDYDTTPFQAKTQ
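20 nM HPGD preincubated 15 min at room temperature with compound in 50 mM Tris-HCl pH 8, 0.01% Tween 20. Started with 1 mM NAD+ and 30 uM prostaglandin E2; NADH fluorescence (360/450 nm) read 5 times over 30-s intervals, last minus first.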
Tau fluor counter – counter-screen for tau fibril formation inhibitors; tau K18 P301L Alexa594 fluorescence, heparin fibrillization; 0.93% of 280,000 active; Potency, µM (series often up to 57.7 µM), inactives show top-dose activity change, negative = decrease; further: nearly all actives have a fitted effect of over 55% in size
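Human tau K18 P301L (15 uM unlabeled, 0.24 uM Alexa 594-labeled) in 100 mM sodium acetate pH 7 with 20 uM heparin, 6 hr at 37 C. ThT 30 uM added, 1 hr ambient; Alexa 594 FP and total fluorescence read at 555/632 nm.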
Tau fibril ThT – inhibitors of human tau fibril formation, thioflavin T binding | P10636 | recombinant tau K18 P301L (four-repeat tau fragment), heparin-induced fibrillization, ThT fluorescence | Potency, µM (doses to about 57.4 µM), inactives show at the top dose activity, negative = inhibition, usual class: inhibitors | 2.1% of 270,000 active | AID 1460; further: nearly all actives have a fitted effect of over 55% in size
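Heparin-induced (20 uM) aggregation of recombinant human K18 P301L tau, 15 uM unlabeled with 0.24 uM labeled, pH 7 acetate buffer, 6 hr at 37 C with compound. Fibrils quantified by 30 uM ThT fluorescence after 1 hr ambient incubation.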
* marks the source's active call; other numbers are inactive results; ? = inconclusive; · = no result shown; [ ] = another dose, or the depositor's remark. This is a sample that favours compounds with a hit; in the whole collection about 9.5% have one here. Unless noted, the call rests on the fitted dose curve; in most records, active means well fitted curve in the direction sought with a large enough effect; inconclusive means small, poorly fitted or top-dose-only effect, or another doubt; inactive means no such curve, though single readings can be large; an effect the other way counts as inactive or inconclusive. Unless noted, on the % scale 0 is the no-effect control and ±100 the full control effect; potency means the concentration at half of the fitted maximal effect.

SMILES | NPSR antagonist | ALDH1A1 block | Tau FP inhib | HPGD inh | Tau fluor counter | Tau fibril ThT
Cc1cccc(/N=C/C2=C(O)CC(C)(C)CC2=O)n1 | 21.0% | · | -4.0% | · | -3.3% | -4.0%
COc1ccc(OCC(=O)N/N=C/c2ccc(N(C)C)cc2)cc1 | -7.0% | ? | ? | · | ? | 2.51µM*
CCN(CC)c1c([N+](=O)[O-])c(=O)sc2ccccc12 | 15.4% | -2.7% | -0.3% | ? | 4.8% | 14.1%
CCC(C)CCCCC(=O)N[C@@H](CCN)C(=O)N[C@H](C(=O)N[C@@H](CCN)C(=O)N[C@H]1CCNC(=O)C([C@@H](C)O)NC(=O)[C@@H](CCN)NC(=O)[C@H](CCN)NC(=O)[C@H](CC(C)C)NC(=O)[C@@H](CC(C)C)NC(=O)[C@H](CCN)NC1=O)[C@@H](C)O (some centres undefined) | · | -2.5% | -2.2% | -4.9% | -8.8% | -13.2%
O=C(NCCc1cccs1)c1ccc(Cn2c(SCc3ccccc3)nc3cccnc32)cc1 | · | · | 5.2% | · | ? | ?
Cc1[nH]c2ccccc2c1Cc1n[nH]c(=S)n1C | -7.7%[46.1 µM] | -12.0% | -3.1% | 35.5µM* | -5.4% | -10.5%
O=C(CSC(=S)N1CCCC1)c1cc(Br)cc(Br)c1O | -25.1% | 15.8µM* | 6.0% | · | 14.1% | ?
CC(C)[C@@H](CC(=O)N[C@@H]1CCNC[C@H]1C(=O)N[C@H](CC(=O)N[C@@H](CCC(=O)O)CC(=O)O)Cc1c[nH]c2ccccc12)NC(=O)C[C@H](CO)NC(=O)[C@@H]1CCCC[C@H]1N | · | ? | 1.8% | -15.7% | 0.0% | -2.6%
Cc1ccc(NC(=O)/C(=C\c2ccc([N+](=O)[O-])cc2)NC(=O)c2ccccc2)cc1 | -8.8%[46.1 µM] | -5.7% | 7.8% | -10.2% | -21.9% | -13.1%
CCC1=Nc2cc(C(=O)NCC3CCCO3)ccc2Sc2ccc(Br)cc21 (centres undefined) | 0.0% | 2.1% | 3.98µM* | · | ? | ?
COc1cccc(-n2c(SCC(=O)NCCC3=CCCCC3)nc3n[nH]c(C)c3c2=N)c1 | -24.3%[46.1 µM] | 20µM* | -0.4% | -17.0% | -19.2% | -12.9%
COc1ccc(-c2cn3nc(SCC(=O)Nc4ccccc4F)ccc3n2)cc1 | · | · | -11.6% | · | -17.4% | 8.6%
Cc1ccccc1C(=O)c1cccn1CC(=O)NCC1CCCO1 (centres undefined) | -10.5%[46.1 µM] | -3.0% | 2.7% | · | -4.9% | -6.4%
Cc1ccc(-c2nc(N)sc2C)cc1 | 4.7% | -9.6% | 14.5% | · | -10.1% | -16.9%
COc1ccc(NS(=O)(=O)c2ccc(O)c(NC(=O)c3cc4c(C)nn(-c5ccc(F)cc5)c4s3)c2)cc1 | -53.4% | ? | -12.3% | ? | ? | ?
COC(=O)C1CCN(CC(=O)Nc2cc(Cl)ccc2OC)CC1 | -18.9% | 9.5% | -1.4% | · | -19.5% | -7.2%
CCN(CC)CCNC(=O)c1ccc2c(c1NCCO)C(=O)c1ccccc1C2=O | ? | · | 0.1% | · | ? | 15.8µM*
Cc1ccc(S(=O)(=O)NC2c3cccc4cccc(c34)C2Sc2n[nH]c(N)n2)cc1 (centres undefined) | -34.0% | 3.98µM* | -3.3% | -14.2% | -29.4% | -9.6%
CCCCC1=CC2=CC(=O)C(C)(OC(=O)CC)C(=O)C2=CN1CCCN(CC)CC (centres undefined) | · | 3.0%[13.5 µM] | 1.7%[11.6 µM] | 0.8% | 1.5%[11.6 µM] | 1.9%[11.5 µM]
Cc1ccc2cccc(NC(=S)NC(=O)c3ccccc3)c2n1 | -14.8%[46.1 µM] | ? | -11.1% | -7.2% | ? | -14.0%
CN1CCN(CCCCOc2ccccc2C=O)CC1 | 1.3% | 22.4µM* | 5.1% | · | 13.6% | 12.2%
Cc1ccc(-n2cc(C(=O)Oc3ccc(F)cc3)c3ccccc3c2=O)cc1 | · | · | 0.6% | · | -7.8% | -3.9%
Cc1[nH]c2ccccc2c1SCc1n[nH]c(=S)n1C | -4.8% | · | -4.9% | · | -18.9% | ·
Cc1nc2cc(NC(=O)c3ccc(N4C(=O)CCC4=O)cc3)ccc2s1 | 14.6% | -8.8% | -9.3% | · | -9.8% | -12.7%
Cc1cc(S(=O)(=O)NCc2cccnc2)ccc1-n1cnnn1 | 4.7%[46.1 µM] | 10.5% | 8.5% | -2.4% | -1.7% | -3.7%
SMILES | NPSR antagonist | ALDH1A1 block | Tau FP inhib | HPGD inh | Tau fluor counter | Tau fibril ThT
CN(C)c1ccc(C(=O)Nc2nc3c(s2)CCCC3)cc1 | -49.9% | ? | 5.0% | ? | ? | 7.94µM*
CC(C)=C[C@H]1[C@@H](COC(=O)c2cc3c(cc2Cl)OCO3)C1(C)C | · | -2.3%[13.5 µM] | · | -18.4% | · | ·
COc1ccc(-c2noc(N3CCC(C(=O)N4CCN(c5ccccc5F)CC4)CC3)n2)cc1 | · | · | ? | · | -9.8% | ?
CNc1nc2c3ccccc3n(C(C)=O)c2s1 | -22.9%[46.1 µM] | -5.3% | -6.6% | -4.2% | -28.4% | ?
CON(C)S(=O)(=O)c1ccc2c(c1)N(Cc1ccc(C)cc1)C(=O)C1CCCN21 (centres undefined) | -7.0% | 10µM* | 10.7% | · | 0.5% | 2.0%
S=c1[nH]nc(-c2ccccc2)n1/N=C/c1cccs1 | -11.6%[46.1 µM] | 25.1µM* | 4.2% | 17.8µM* | -11.6% | -12.0%
O=C(NC(=S)Nc1ccc(S(=O)(=O)N2CCCCCC2)cc1)c1cccs1 | -23.9% | 12.6µM* | -11.6% | -15.2% | -15.3% | -1.6%
COc1cc(/C=N/N2C(=O)CSC2=S)ccc1O | -15.8%[46.1 µM] | 28.2µM* | -6.4% | -17.5% | -20.1% | 14.1µM*
Cc1cccc(-n2ncc(C(=O)N3CCN(Cc4ccccc4)CC3)c2C2CCN(C(=O)OC(C)(C)C)CC2)c1 | · | · | -1.9% | · | -5.2% | -12.8%
Cc1nn(-c2ccccc2)c2c1C(c1ccco1)C(C#N)=C(N)O2 (centres undefined) | 3.7%[46.1 µM] | 1µM* | -6.8% | -14.8% | -24.9% | ?
CCC(=O)N1CCN(c2ccc(Cl)cc2NC(=O)Cc2ccccc2)CC1 | -23.0%[46.1 µM] | 5.01µM* | -3.3% | -5.1% | -8.2% | -6.9%
COCCN=c1scc(-c2ccc3c(c2)NC(=O)CO3)n1/N=C(\C)c1ccc(O)cc1 | 56.0% | · | ? | · | 14.1µM*[quencher] | 14.1µM*
COc1ccccc1CN(CC(=O)NCc1ccco1)C(=O)CNS(=O)(=O)c1ccc(C)cc1 | -4.4%[46.1 µM] | 22.4µM* | -7.5% | 3.4% | -5.4% | -9.5%
CC(=O)c1ccc(NC(=O)Nc2cccc(Cl)c2)cc1 | -11.6%[46.1 µM] | -2.6% | 20µM* | -2.9% | 14.1µM*[quencher] | ?
COc1ccc(-n2c(Cc3cccn3C)nnc2SCC(=O)Nc2ccccc2)cc1 | -27.0%[46.1 µM] | 14.1µM* | -10.1% | -14.1% | -11.6% | -14.7%
COc1ccc(CNn2c(-c3cccs3)nc3ccccc3c2=O)cc1OC | -13.8% | 25.1µM* | -4.8% | · | ? | ?
O=[N+]([O-])c1ccc(-c2ccc(/C=N/O)o2)cc1 | -4.3% | · | -2.2% | · | -22.8% | 7.08µM*
O=C(CSc1ccc(F)cc1)NC1CCCCC1 | 4.4% | 6.3% | 0.8% | · | -5.5% | -3.1%
COC(=O)c1ccc(OCC2c3cc(OC)c(OC)cc3CCN2C(=O)c2ccccc2F)cc1 (centres undefined) | · | · | 6.8% | · | -12.9% | -9.4%
